Test results as given in PubChem BioAssay (NCI).
This is part of a sample that, as a whole, favours compounds with a hit. Of some 83,000 tested, about 20% had one in any assay.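 A percent growth of 40 corresponds to 60% growth inhibition; 0 means no net growth; -100 means all cells died. Active threshold: below 10.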 Active and inactive are the calls of the source.

tested on: HL-60(TB) leukemia; experiment: NCI-60 one-dose screen, 48 h (100 = growth as untreated, 0 = no growth, -100 = all killed); conditions: 10 µM unless noted

Row | SMILES | growth
1 | C=C1C(=O)O[C@H]2[C@H]1CC/C(COC(=O)NCC(=O)Nc1ccc(OC)c(C(N)=O)c1O)=C\CC[C@@]1(C)O[C@@H]21 | -7.13% (active)
2 | CCN(CC)CCCCCCCNc1c2ccc(Cl)cc2nc2ccc(OC)cc12 | -46.9% (active)
3 | COc1ccc(C2CC(c3cc(OC)c(OC)c(OC)c3)=NO2)cc1OCCCCOc1cc2c(cc1OC)C(=O)N1CCC[C@H]1C=N2 (some centres undefined) | 34% (inactive)
4 | O=c1[nH]c(Nc2ccc(S(=O)(=O)O)cc2)nc2nc(Nc3ccc(NC(=S)Nc4ccccc4)cc3)nc(-c3ccc(O)cc3O)c12 | 120% (inactive)
5 | O=c1[nH]c(Cl)nc2c1cnn2-c1ccccc1 | -2.45% (active)
6 | O=C(CN1CCOCC1)Nc1ccc2ncnc(Nc3ccc(OCc4cccc(F)c4)c(Cl)c3)c2c1 | 75.2% (inactive)
7 | Nc1c(C(=O)Nc2cccc3ncccc23)sc2nc3c(cc12)C(=O)CCC3 | 32.8% (inactive)
8 | O=C(O)c1nn(-c2ccc(Cl)cc2)nc1N1CCCC1 | 97% (inactive)
9 | NC(=O)NCCO | 109% (inactive)
10 | CCN(CC)c1cc2oc3cc(N)cc(=N)c-3nc2cc1C | -15.2% (active)
11 | Nc1cc2c(cc1Br)-c1c(C(=O)O)cccc1C2O (centres undefined) | 77.8% (inactive)
12 | C#CC(=O)/C=C/CCCCCCC#CC(=O)CCC(=O)C#CCCCCCC/C=C/C(=O)C#C | -70.1% (active)
13 | N#Cc1c(-c2ccccn2)[nH]c(=S)[nH]c1=O | 94.9% (inactive)
14 | COc1cccc(-c2nn(-c3ccccc3)cc2-c2ccnc(NCCCNC(=O)c3ccccc3)c2)c1 | 23.8% (inactive)
